SARS PLpro yeast = SARS-CoV PLP inhibition in yeast; S. cerevisiae expressing SARS-CoV PLpro, growth rescue; Potency, µM (titrated, usually from 32.9 µM), inactives show top-dose activity, positive = growth rescue, actives largely listed as activators; hit rate 0.19% among 330,000; AID 485353; calls by dose curve; also: potency is read from the fitted curve at half-maximal effect; 0% is about no effect; nearly all actives have a fitted effect of over 55% in size
HCV inhibitor = HCV inhibition; Huh7.5.1 HCVcc-Cre infection, luciferase reporter, 44 h; Potency, µM (doses to about 41.8 µM), for the others: at the top dose activity change, negative = inhibition, most hits filed as inhibitors; hit rate 3.4% among 340,000; also: potency is read from the fitted curve at half-maximal effect; % is scaled to controls: 0 for no effect and ±100 for the full control effect
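Infectious HCVcc-Cre (~0.5 moi) was added to cells just after compound, with cells seeded 4 h earlier at 1,000 per well. Luciferase activity after 44 h culture reported infection; substrate was incubated 15 min at room temperature before reading.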
Pf growth 48h = P. falciparum growth inhibition at 48 hours (one generation); P. falciparum luciferase growth in erythrocytes, 48 h; Potency, µM (titrated, usually from 28.7 µM), for the others: top-dose activity change, negative = inhibition, most hits filed as inhibitors; hit rate 5.9% among 310,000; AID 504832; also: potency is read from the fitted curve at half-maximal effect; % is scaled to controls: 0 for no effect and ±100 for the full control effect
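Luciferase-expressing parasites in RBCs, 2% Hct / 0.1% parasitemia final; RPMI 1640 + 0.5% Albumax; 37 C, 5% CO2, one generation; luminescence read-out, lower signal = inhibition.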
HCMV inh = human cytomegalovirus inhibition; HFF cells, HCMV-luciferase reporter, 72 h; active compounds read low; activity change, negative = inhibition, % at 57.5 µM; hit rate 4.5% among 410,000; AID 1259415; in the data active = activity change below about -60%; inconclusive = no clear call, values can overlap the other calls; inactive = above about -39%; also: % is scaled to controls: 0 for no effect and ±100 for the full control effect
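After 16 h attachment at 37C, HFF cells received test compound and HCMV-luciferase (1 PFU/cell); reporter luminescence read 72 h later, data normalized against buffer-only and known inhibitor Salinomycin.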
Sm TGR block = blocks Schistosoma mansoni thioredoxin glutathione reductase. purified TGR, DTNB reduction, TNB absorbance 405 nm. Potency, µM (top dose mostly 114 µM), for inactives: at the highest dose activity change, negative = inhibition, usual class: inhibitors. hit rate 3% among 360,000. AID 485364; also: potency is read from the fitted curve at half-maximal effect; % is scaled to controls: 0 for no effect and ±100 for the full control effect; nearly all actives have a fitted effect of over 60% in size
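TGR 20 nM + NADPH 100 uM (dispensed conc.), cpd preinc 15 min RT; start with NADPH (500 uM addition) then DTNB (15 mM addition). Kinetic TNB absorbance, 405 nm filter. Four-parameter Hill fit across titration.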
Pf growth 96h = inhibits malaria parasite growth, 96 h | P. falciparum luciferase reporter growth, 96 h | Potency, µM (highest dose often 28.7 µM), inactives show at the top dose activity change, negative = inhibition, hits mostly inhibitors | hit rate 6.9% among 320,000 | AID 504834; also: potency is read from the fitted curve at half-maximal effect; % is scaled to controls: 0 for no effect and ±100 for the full control effect
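96 h incubation, 37 C, 5% CO2, of luciferase-reporter P. falciparum-infected RBCs (2% hematocrit, 0.05% parasitemia final) with test compounds; endpoint luminescence.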
Active calls of the source: *; ? = inconclusive; nt = not tested or not shown; + = active, no number; [ ] = remark or other dose. Shown are actives, neighbours in structure and some others; about 15% of the full set was active somewhere. Unless noted, calls follow the shape of the dose curve; as a rule, active = well fitted curve in the direction sought with a large enough effect; inconclusive = small, poorly fitted or top-dose-only effect, or another doubt; inactive = no such curve, though single readings can be large; an effect the other way counts as inactive or inconclusive.

SMILES | SARS PLpro yeast | HCV inhibitor | Pf growth 48h | HCMV inh | Sm TGR block | Pf growth 96h
CCN1CCN(c2cc(C)c3cc(NC(=S)N4CCN(c5ccccc5)CC4)ccc3n2)CC1 | -1.5% | ? | ? | -60.6* | -5.7% | -18.9%
COC(CNC(=O)c1cn(C)c2ccc(S(=O)(=O)N(C)C3CCCCC3)cc2c1=O)OC | 6.7% | -12.1% | -16.1% | -18.2 | 3.9% | ?
Cc1ccc(Nc2ccc([N+](=O)[O-])ccc2=O)cc1 | nt | -15.3% | nt | -24.7 | nt | nt
CCc1ccc(NC(=O)c2sc3ncnc(N(C)C4CCCCC4)c3c2C)cc1 | nt | nt | nt | -1.6 | 0.4% | nt
CCN(CCO)C1CC(=O)N(c2ccccc2C)C1=O (configuration not stated) | -33.3% | 6.2% | 30.4% | nt | 6.31µM* | 122.3%
Cc1cc(C)cc(OC(=O)c2cc(-c3ccc4c(c3)OCCO4)on2)c1 | nt | nt | nt | 12.2 | 3.5% | nt
C=C1CCN(C(C)C(=O)O)S(=O)(=O)c2ccccc21 (configuration not stated) | -0.3% | 1.41µM* | 16.0% | 26.7 | ? | -2.5%
CC1=C(C(=O)OCCN(Cc2ccccc2)c2ccccc2)C(c2cccc([N+](=O)[O-])c2)C(P2(=O)OCC(C)(C)CO2)=C(C)N1 (configuration not stated) | nt | nt | nt | -20.1 | nt | nt
CCC12CN(S(=O)(=O)c3ccc(C)cc3)CC(CC)(CN(S(=O)(=O)c3ccc(C)cc3)C1)C2=O | 1.5% | -11.7% | nt | 2.4 | -9.1% | 2.33µM*
COc1ccc(Oc2coc3cc(OC(=O)/C=C/c4ccc(F)cc4)ccc3c2=O)cc1 | 13.3% | 32.4% | ? | 19.4 | -19.2% | 4.15µM*
CCOC(=O)c1ccc(NC(=O)CN2CCN(C(=O)c3ccco3)CC2)cc1 | -1.5% | -5.7% | 9.28µM* | 41.7 | ? | -2.9%
COc1cccc(/C=N/NC(=O)c2cc3c(OC)cccc3[nH]2)c1O | -11.1% | ? | ? | -75.0* | 2.9% | 1.85µM*
Cc1ccc(NC(=O)CC2(CC(=O)O)CCCC2)c(C)c1 | -0.6% | 11.7% | 2.6%[0.00184 µM] | 21.5 | 6.4% | 4.15µM*
COc1cccc(NC(=O)N2CCc3ccccc3C2)c1 | -13.9% | 9.7% | 125.0% | 160.4 | 2.6% | 4.9%
Cc1c(CN2CCCC(C(=O)c3cccc(OC(C)C)c3)C2)c(=O)n(-c2ccccc2)n1C (configuration not stated) | 0.2% | 4.2% | -12.4% | 2.5 | nt | 23.7%
COc1ccccc1N1CCN(CCCNC(=O)Nc2ccccc2)CC1 | -2.0% | -20.6% | 11.7µM* | 11.9 | 3.0% | ?
Cc1ccccc1NC(=O)Cc1nc(COC(=O)c2ccc(Cl)c(S(N)(=O)=O)c2)cs1 | 2.0% | -28.6% | ? | -25.5 | -0.9% | 13.1µM*
CCCN(CC(=O)Nc1cc(Cl)ccc1Cl)C(=O)c1ccc2n[nH]nc2c1 | -9.6% | 16.9% | ? | 3.3 | -8.5% | -25.3%
O=C(CN1CCN(C(=O)C2CCN(C(=O)/C=C/c3ccccc3)CC2)CC1)Nc1ccccc1Cl | 9.0% | ? | 37.0% | 6.5 | -12.9% | ?
O=C(NCC(=O)N1CCN(c2ncccn2)CC1)c1ccc(F)cc1 | -2.9% | 17.1% | 98.6% | 0.0 | ? | 69.3%
CC(C)N(C(=O)c1nn(C)c2c1CSc1ccccc1-2)C1CCCCC1 | -4.7% | ? | -23.5% | -32.9 | 0.9% | 2.08µM*
Cc1cc(C(C)(C)C)oc1C(=O)N(CC(=O)NC1CCCC1)Cc1ccccc1 | ? | -15.4% | ? | -24.0 | -2.7% | ?
CCOC(=O)c1cnc2ccc(C(=O)OC)cc2c1Nc1ccc2c(c1)OCCO2 | 1.0% | ? | ? | -35.7 | 0.5% | 10.4µM*
COC(=O)[C@@H]1[C@@H](CO)[C@@H]2Cn3c(cccc3=O)[C@H]1N2Cc1ccccc1OC | nt | nt | nt | 18.8 | nt | nt
CNC(=O)CSc1nc2ccccc2c(=O)n1C1CCCCC1 | -0.5% | 7.8% | -23.6% | 150.8 | 0.5% | ?
SMILES | SARS PLpro yeast | HCV inhibitor | Pf growth 48h | HCMV inh | Sm TGR block | Pf growth 96h
CCc1ccccc1NC(=O)CSC1=C(C#N)C(c2ccc(O)c(OC)c2)C2=C(CCCC2=O)N1 (configuration not stated) | 3.4% | -16.2% | ? | -11.7 | 39.8µM* | 46.0%
CCOc1ccc(C(=O)OC(C)CN2CCN(C)CC2)cc1 (configuration not stated) | -0.5% | 1.78µM* | nt | 74.9 | -2.0% | 12.7%
CCOCCCN1CN(Cc2ccccc2)CNC1=S | 16.8% | 37.7% | 4.0% | -10.1 | -10.9% | ?
Cc1nnc(-n2cccc2)s1 | nt | nt | nt | -39.7 | nt | nt
CCCC(=O)Nc1nnc(SCc2cc(=O)n3cccc(C)c3n2)s1 | nt | nt | nt | 2.4 | 2.2% | nt
O=C(c1cc(-c2ccc(Br)cc2)n[nH]1)N1CCN(S(=O)(=O)c2ccc(Br)s2)CC1 | nt | nt | nt | + | -1.8% | nt
C/C(=N\NC(=O)C1CC1c1ccccc1)c1cccc([N+](=O)[O-])c1 (configuration not stated) | 3.8% | 1.2% | -2.8% | -28.0 | -0.4% | 8.28µM*
CCOC(=O)C1=C(N)Oc2cc(O)ccc2C1c1ccccc1 (configuration not stated) | -1.8% | 7.9% | 0.0% | -29.3 | -20.3% | 11.2%
O=C(c1ccc2c(c1)OCCO2)N(Cc1cccnc1)c1nc2c(F)cccc2s1 | nt | nt | nt | -20.0 | 10.8% | nt
O=C(CSc1nc2c(c(=O)n1-c1ccc(Br)cc1)SCC2)Nc1nccs1 | -2.3% | -6.4% | ? | -5.8 | -6.4% | -18.1%
Cc1cccn2c(=O)c(/C=C(\C#N)C(=O)NCc3ccccc3)c(N3CCC(C(N)=O)CC3)nc12 | 0.9% | -13.5% | 2.5% | -18.3 | 5.7% | 0.0%
CC(=O)c1ccccc1C(=O)N1CCC(n2nccc2NC(=O)C2CC2)CC1 | ? | nt | 22.8% | 74.2 | -0.6% | ?
O=C(Nc1ccc(S(=O)(=O)NCc2ccccc2)cc1)C1CCCCC1 | -4.2% | -17.1% | -12.6% | 0.0 | -0.6% | 11.7µM*
COCCSc1ccccc1C(=O)Nc1nccs1 | -1.5% | 2.9% | -2.3% | 25.6 | -8.8% | nt
Cc1cccc(N2CCN(C(=O)CCCn3c(=O)c4cccn4c4cccnc43)CC2)c1C | -14.0% | ? | ? | -11.5 | 1.3% | 11.7µM*
Cc1ccc(S(=O)(=O)n2nc(-c3ccco3)nc2N)cc1 | 0.7% | 18.3% | 0.0% | -67.2* | ? | 24.2%

Screens (PubChem BioAssay)
